Results: PubChem BioAssay (NCI)
This is part of a sample that, as a whole, favours compounds with a hit. Of some 79,000 tested, about 15% had one in any assay. Values without a mark were called inactive. The source made the active and inactive calls. No stated cut-off is given here; in the data, active means growth inhibition above about 70%; inactive means the rest.

Experiment: NCI Yeast Anticancer Drug Screen. Data for the CLN2oe strain (AID 163);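 further: 0% = growth of vehicle-only control cultures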
Conditions: S. cerevisiae CLN2oe strain, stronger effect = higher value
Method: Growth inhibition of yeast strains with defined genetic alterations is measured as a screen for potential anti-cancer activity. Selected strains with alterations in DNA damage repair or cell cycle control were exposed to compounds and growth inhibition was measured relative to vehicle treated controls. The strain used in this assay is CLN2oe

SMILES | growth inhibition (at 1.2 µM) | growth inhibition (at 3.7 µM) | growth inhibition (at 11.0 µM) | growth inhibition (at 33.0 µM) | growth inhibition (at 100.0 µM)
Cn1c(=O)c2ccccc2c2ccccc21 | 1% | 0% | 7% | 22% | 51%
CCCCCCCCC/C=C/C=C/C(=O)NCC(=O)NC1C(O)C(O)C(Nc2ncnc3nc[nH]c23)OC1C(O)CO (stereo not given) | 4% | 8% | 11% | 18% | -11%
CC1C(NNc2ccccc2)Oc2cc3c(cc2C1c1ccccc1O)OCO3 (stereo not given) | -1% | 98% (active) | 96% (active) | 90% (active) | 88% (active)
CC[C@@]1(O)C(=O)OCc2c1cc1n(c2=O)Cc2cc3c(CN(C)C)c(O)ccc3nc2-1 | -2% | -4% | -6% | -13% | -1%
C[S+](C)C1(c2ccccc2)C(=O)c2ccccc2C1=O | 1% | 2% | 8% | 13% | 26%
OC1(c2ccccc2)CSC2=Nc3ccccc3C3CCN1N23 (stereo not given) | -23% | -16% | -46% | 2% | 93% (active)
FC(F)(F)c1cc(NC(=S)N2c3ccccc3-n3cccc3C2c2cccnc2)cc(C(F)(F)F)c1 (stereo not given) | -3% | -2% | 2% | -1% | -5%
OCC1OC(OCC(O)C(O)C(O)C(/C=N/Nc2ccccc2)=N/Nc2ccccc2)C(O)C(O)C1O (stereo not given) | 4% | 8% | 10% | 9% | 40%
